According to PubChem BioAssay (NCI):
Compounds without any hit were thinned out: in the full panel of roughly 83,000, 20% have a hit.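 Compound tested at a single concentration for 48 hours in 96-well plates; a percent growth value below 10 was scored as active.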 Unmarked numbers belong to inactive results. The source made the active and inactive calls.

Test system: BT-549 breast
Experiment: NCI-60 one-dose screen, 48 h (100 = growth as untreated, 0 = no growth, -100 = all killed)
Details: 10 µM

Compound | growth
COc1ccc(-c2nc(-c3nc4ccc(Cl)cc4[nH]3)c3ccccn23)cc1 | 42.9%
O=C(O)c1ccc(P(=O)(O)O)c([N+](=O)[O-])c1 | 102%
COc1ccc2c(c1)N(CCO)C1=C(C(=O)OC1)C2c1ccc(OC)c(OC)c1 (centres undefined) | 64.2%
CC(=O)O[C@]1(C)CC[C@H]2[C@H](CNCCc3ccc(Cl)cc3)C(=O)O[C@@H]2C2=C(C)C(=O)C[C@H]21 | 108%
COc1ccc(Cl)cc1-n1nnc(-c2nc3ccccc3[nH]2)c1N | 98.8%
O=C1/C(=C\c2ccc(F)cc2)CN(C(=O)c2ccccc2)C/C1=C\c1ccc(F)cc1 | 34.9%
CCC(=O)N1C/C(=C/c2ccc(Cl)cc2)C(=O)/C(=C/c2ccc(Cl)cc2)C1 | -18.7% (active)
COc1cc(C2CC(c3ccc(Nc4ccnc5cc(Cl)ccc45)cc3)=NN2c2ccc(Cl)cc2)cc(OC)c1OC (centres undefined) | 68.4%
COc1cc(NC(=O)CCSc2nc3ccc(C)cc3c(=O)n2Cc2ccccc2)cc(OC)c1OC | 95.5%
COc1cc(Nc2ncnc(Nc3ccc4c(n3)NC(=O)C(C)(C)O4)n2)cc(OC)c1OC | 33.7%
C[C@@H]1C=C2C(=O)O[C@@H]3CC[C@H](C1)[C@]23O | 54.4%
N#CCCN1C/C(=C/c2ccc(Cl)cc2)C(=O)/C(=C/c2ccc(Cl)cc2)C1 | -24.5% (active)
Cc1[nH]nc2c1C(c1cnn(C)c1)C(C#N)=C(N)O2 (centres undefined) | 102%
O=C(Nc1nc2ccc(F)cc2s1)c1cc(-c2ccc(F)cc2)n2nc(-c3ccccc3)cc2n1 | 88%
